# In PubChem BioAssay (Tox21):
# “And” between values parts separate entries of the source, which are not always exact repeats. Identical values can stand only once. Results filed as inconclusive are left out. Some structures have more than one record in an assay (separate samples or runs), and their calls can disagree. The source made the active and inactive calls. Calls follow the shape of the dose curve; as a rule, active = well fitted cell-killing curve with a large enough effect in the repeat runs; inconclusive = weak or mixed curves; inactive = flat fitted curve, though single readings scatter.
# Test: qHTS RealTime-Glo MT Cell Viability Assay in HepG2 cells - 24 hour (AID 1224867); also: nearly all actives have a fitted effect of over 50% in size
# Conditions: RealTime-Glo luminescence; series mostly up to 76.8 µM; activity change, negative = cytotoxicity: at the top concentration
# From the text: U.S. Tox21 Program National Center for Advancing Translational Sciences [NCATS] NIH Chemical Genomics Center [NCGC] U.S. Environmental Protection Agency [EPA] National Institutes of Environmental Health Sciences [NIEHS] National Toxicology Program [NTP] U.S. Food and Drug Administration [FDA] Tox21 Assay Overview: Measure of cell viability is critical in the cell-base assay. Analysis of cell viability is necessary for the characterization of cell responses to cytotoxic drugs and environmental stress. A RealTime-Glo MT Cell Viability Assay to monitor cell viability in real time of continues cell culture during 40 hours of compound treatment was used to screen Tox21 10K library compounds in HepG2 cells. The RealTime-Glo MT Cell Viability Assay is a nonlytic, homogeneous, bioluminescent method to measure cell viability in real time using a simple, plate-based method. The assay involves adding NanoLuc luciferase and a cell-permeant prosubstrate to cells in culture. Viable cells reduce the proprietary prosubstrate to generate a substrate for NanoLuc luciferase. This substrate diffuses from cells into the surrounding culture medium, where it is rapidly used by the NanoLuc Enzyme to produce a luminescent signal. The signal correlates with the number of viable cells, making the assay well suited for cytotoxicity studies.
# Tox21 Assay Protocol Summary: The mixture of HepG2 cell suspension and reagents were dispensed at 600cells/6 ul/well in 1536-well tissue culture treated black solid bottom plates using a Multidrop dispenser. After the assay plates were incubated at a 37 C/5% CO2 incubator for 5 hours, 23 nL of compounds dissolved in DMSO, positive and negative controls was transferred to the assay plate by a pintool work station. The plates were incubated at 37 C for 40 hours. The luminescence intensity were measured at 0h, 8h, 16h, 24h, 32h and 40h time points using ViewLux plate reader during compound treatment.
# % is scaled to controls: 0 for no effect and ±100 for the full control effect; potency is read from the fitted curve at half-maximal effect.
SMILES,"activity change, negative = cytotoxicity",Potency
O=C(Cc1ccccc1)OCCc1ccccc1,-3% (inactive),
CC(C)(C)CC(C)(C)c1ccc(O)cc1,,46.2 µM (active) and inactive
Cc1nc2ccccc2c(=O)n1-c1ccccc1Cl,-18.1% (inactive),
C[C@]12CC[C@H]3[C@@H](CCC4=CC(=O)CC[C@@H]43)[C@@H]1CC[C@@H]2OC(=O)CCc1ccccc1,-9.45% [at 35.3 µM] (inactive),
Clc1ccc(Cl)c(Cl)c1,,inactive
CC(C)(C)NCC(O)c1cc(Cl)c(N)c(C(F)(F)F)c1 (stereo not given),1.65% [at 35.3 µM] (inactive),
CC1(C)[C@H](C(=O)O[C@H](C#N)c2cccc(Oc3ccccc3)c2)[C@@H]1C=C(Br)Br,,inactive
CCCCC1C(=O)NC(=O)N(C2CCCCC2)C1=O (stereo not given),3.25% [at 35.3 µM] (inactive),
CC(Cc1ccccc1)NCc1ccccc1Cl (stereo not given),-1.86% [at 35.3 µM] (inactive),
CCNC(=O)NC(=O)/C(C#N)=N/OC,5.04% (inactive),
O=S(=O)(Cl)Cl,-3.56% (inactive),
Nc1ccccc1C(=O)OCC(O)CO (stereo not given),2.33% [at 35.3 µM] (inactive),
CCCN(CCOc1c(Cl)cc(Cl)cc1Cl)C(=O)n1ccnc1,-14.8% (inactive),
O=CC=O,-2.54% (inactive),
CC(O)CN1CCN(CC(=O)[O-])CCN(CC(=O)[O-])CCN(CC(=O)[O-])CC1.[Gd+3] (stereo not given),-0.0099% [at 35.3 µM] (inactive),
c1ccc2c(c1)sc1ccccc12,,inactive
O=C1NC(=O)C(=O)C(=O)N1,-0.329% (inactive),
CCCBr,-1.65% (inactive),
CC(C)[C@@H](C(=O)O[C@@H](C#N)c1cccc(Oc2ccccc2)c1)c1ccc(Cl)cc1,,inactive
C[N+](C)(C)CC1CO1 (stereo not given),1.58% (inactive),

SMILES,"activity change, negative = cytotoxicity",Potency
O=C(O)CCCOc1ccc(Cl)cc1Cl,,inactive
CCC1CCC(=O)O1 (stereo not given),2.21% (inactive),
C[CH2][Hg][S]c1ccccc1C(=O)O,,2.19 µM (active) and 2.13 µM (active)
C[C@H](N)[C@H](O)c1ccc(O)c(O)c1,-2.69% [at 35.3 µM] (inactive),
C=CCN1C[C@H](C)N([C@H](c2ccc(C(=O)N(CC)CC)cc2)c2cccc(OC)c2)C[C@H]1C,-5.29% [at 35.3 µM] (inactive),
COc1cc(CC(C)N)c(OC)cc1Br (stereo not given),-16.8% (inactive),
CC(=O)OC(c1ccccc1)C(Cl)(Cl)Cl (stereo not given),-3.87% (inactive),
CN1CC[C@]23c4c5ccc(O)c4O[C@H]2[C@@H](O)C=C[C@H]3[C@H]1C5,-0.657% (inactive),
COc1cc(C[C@@H](C)N)c(OC)cc1Br,-9.45% (inactive),
CCCCCCCCCCCCN(C)C,-1.91% (inactive),
NCCc1cc(O)c(O)cc1O,-12.2% [at 35.3 µM] (inactive),
C=CCc1ccc(OC(=O)Cc2ccccc2)c(OC)c1,-7.43% (inactive),
Nc1cc(Cl)cc(C(=O)O)c1Cl,,inactive
C=CCOCC1CO1 (stereo not given),0.498% (inactive),
FC(Cl)(Cl)C(F)(Cl)Cl,-0.42% (inactive),
CC(C)(c1ccccc1)c1cc(-n2nc3ccccc3n2)c(O)c(C(C)(C)c2ccccc2)c1,-0.167% [at 35.3 µM] (inactive),
CCC1(CC)C(=O)NC(=O)NC1=O,0.718% [at 35.3 µM] (inactive),
N#CC(C#N)=Cc1ccc(O)c(O)c1,0.032% [at 35.3 µM] (inactive),
C[C@]12C=CC3=C4CCC(=O)C=C4CC[C@H]3[C@@H]1CC[C@@H]2O,,inactive
C[C@H]1O[C@H](OC2[C@@H](O)[C@@H](O)C(O)[C@H](O)[C@H]2O)[C@@H](N)C[C@@H]1N=C(N)C(=O)O (stereo not given in full),2.39% (inactive),
